Assay outcomes as filed in PubChem.
Most compounds without a hit are left out; they make up all but 2.9% or so of the library.
PAFAH2 FP inh: inhibitors of human PAFAH2. actives 0.99% (n = 340,000). AID 492956. Q99487. recombinant PAFAH2, FP-rhodamine activity probe, fluorescence polarization. inhibition, % at 3.39 µM;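 active means inhibition above the mean over all tested compounds plus 3 SD, cut at about 30% in these data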;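 further: inhibitors block probe labeling of enzyme so polarization drops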
PAFAH1B3 inh: inhibitors of human PAFAH1B3. Q15102. recombinant PAFAH1B3, FP-rhodamine probe, fluorescence polarization. inhibition, % at 3.39 µM. actives 0.28% (n = 340,000);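 active means inhibition above the screen-wide average of all tested compounds plus 3 SD, cut at about 25% in these data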
Target sequence (Q15102 whole entry, looked up): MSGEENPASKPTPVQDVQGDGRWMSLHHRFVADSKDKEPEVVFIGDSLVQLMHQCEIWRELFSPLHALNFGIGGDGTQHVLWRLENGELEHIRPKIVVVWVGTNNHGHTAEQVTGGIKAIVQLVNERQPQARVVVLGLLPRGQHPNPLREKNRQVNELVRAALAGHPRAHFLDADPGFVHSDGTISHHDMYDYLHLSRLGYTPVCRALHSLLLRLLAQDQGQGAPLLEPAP
PME-1 primary: blocks human protein phosphatase methylesterase 1; Q9Y570; recombinant PME-1, FP-Rh probe fluorescence polarization; inhibition, % at 5.9 µM; actives 0.53% (n = 320,000); AID 2130;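 active means inhibition above the campaign mean of all compounds plus 3 SD, cut at about 26% in these data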;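 further: competitive labeling of PME-1 active site by serine hydrolase directed probe; inhibitors block probe labeling so polarization falls and inhibition rises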
Target sequence (Q9Y570 whole entry, looked up): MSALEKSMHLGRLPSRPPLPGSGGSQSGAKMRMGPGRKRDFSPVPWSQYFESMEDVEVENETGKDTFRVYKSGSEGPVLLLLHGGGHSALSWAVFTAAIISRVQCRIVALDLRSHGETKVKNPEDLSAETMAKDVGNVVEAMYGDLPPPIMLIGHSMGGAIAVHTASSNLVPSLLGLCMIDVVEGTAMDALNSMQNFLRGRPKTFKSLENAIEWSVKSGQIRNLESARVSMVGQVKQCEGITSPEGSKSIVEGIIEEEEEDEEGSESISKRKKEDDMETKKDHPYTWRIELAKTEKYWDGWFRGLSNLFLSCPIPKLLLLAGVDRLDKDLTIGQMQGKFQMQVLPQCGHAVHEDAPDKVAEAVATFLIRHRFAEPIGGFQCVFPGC
pPAFAH inh: pPAFAH (human) enzyme inhibition | Q13093 | recombinant pPAFAH, FP-rhodamine probe fluorescence polarization | inhibition, % at 3.39 µM | actives 1.5% (n = 330,000) | AID 463082;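 active means inhibition above the mean inhibition across the screen plus 3 SD, cut at about 25% in these data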;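 further: inhibitors block binding of the rhodamine activity-based probe so polarization drops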
PAFAH1B2 inh: blocks human PAF acetylhydrolase 1b catalytic subunit 2; actives 1.2% (n = 340,000); recombinant PAFAH1B2, FP-rhodamine activity probe, fluorescence polarization; P68402; AID 492953; inhibition, % at 3.39 µM;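 active means inhibition above the mean of all tested compounds plus 3 SD, cut at about 24% in these data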
Fam108B counter: blocks mouse Fam108B hydrolase in RBBP9 counter-screen | AID 1947 | inhibition, % at 9.51 µM | recombinant Fam108B, FP-Rh probe fluorescence polarization | actives 0.33% (n = 300,000);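 active means inhibition above the screen mean inhibition plus 3 SD, computed separately per campaign, cut at about 18% in these data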;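 further: inhibitors lower polarization as less probe binds the enzyme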
Fam108b inh conf: Fam108b (mouse) hydrolase inhibition, confirmation assay; inhibition, % at 9.51 µM; AID 1978; shares compounds with Fam108B counter; recombinant Fam108b, FP-Rh probe fluorescence polarization; actives 44% (n = 930);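 active means inhibition above a limit from the primary screen, the mean over all compounds plus 3 SD, cut at about 19% in these data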;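 further: inhibitors free the probe so polarization falls as inhibition rises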
Fam108b ABPP HTS: inhibits mouse Fam108b in gel-based ABPP | shares compounds with Fam108B counter | recombinant Fam108b, fluorophosphonate probe | inhibition, % at 20 µM | actives 44% (n = 260); in the data active means inhibition above about 40%
Large screens that a line does not name were inactive (follow-up assays come after a bar, where shown).

CN(C)c1ccc(NC(=O)c2cccc(C(=O)Nc3ccc(N(C)C)cc3)n2)cc1	pPAFAH inh 26, Fam108B counter 21 | Fam108b inh conf 32 | Fam108b ABPP HTS inactive
CCOC(=O)C1=C(C)N=c2sc(=Cc3ccc(O)c([N+](=O)[O-])c3)c(=O)n2C1c1ccccc1OC (stereo unspecified)	none (no result: PAFAH2 FP inh, PAFAH1B3 inh, PME-1 primary, pPAFAH inh, PAFAH1B2 inh, Fam108B counter) | Fam108b ABPP HTS inactive
O=C(/C(=N/O)c1ccccc1)c1ccccc1	none (no result: PME-1 primary, pPAFAH inh, Fam108B counter)
COc1ccc(/C=N/NC(=O)c2ccc(O)cc2)cc1CN1CCCc2ccccc21	PME-1 primary 27, Fam108B counter 27 | Fam108b inh conf 33
CCN(CC(=O)Nc1cc(Cl)ccc1C)C(=O)c1ccc2c(=O)n3c(nc2c1)CCC3	none
Cc1ccc2nc(CSc3nc(C)ccc3C#N)[nH]c2c1	Fam108B counter 42 | Fam108b inh conf 40 | Fam108b ABPP HTS 55
COc1ccc(N(CC(=O)NCCc2cccc(C)c2)S(=O)(=O)c2c(C)noc2C)cc1	none
CC(NC(=O)COC(=O)c1ccc(S(=O)(=O)N2CCOCC2)cc1)c1ccccc1 (stereo unspecified)	none (no result: PME-1 primary, Fam108B counter)
CCn1c(CSc2nnc3ccccn23)nc2cc(C(=O)O)ccc21	PAFAH2 FP inh 60, PAFAH1B3 inh 44, PME-1 primary 41, pPAFAH inh 26, PAFAH1B2 inh 49, Fam108B counter 50 | Fam108b inh conf 55 | Fam108b ABPP HTS inactive
Cc1csc(NC(=O)c2ccc(S(=O)(=O)N3CCN(C)CC3)cc2)n1	none
Cc1cccc(Nc2nc(-c3ccc(O)cc3O)cs2)n1	Fam108B counter 21 | Fam108b inh conf inactive
CCOC(=O)c1ccc(Nc2cc(C)nc(-c3ccccc3)n2)cc1	Fam108B counter 18 | Fam108b inh conf inactive
Fc1ccccc1N1CCN(Cc2cc(-c3ccccc3)on2)CC1	none
COc1ccc(C2=Nc3ccccc3C2(O)CCN2C(=O)c3ccccc3C2=O)cc1 (stereo unspecified)	none (no result: PME-1 primary, pPAFAH inh, Fam108B counter)
COc1ccccc1N(CC(=O)Nc1ccc2c(c1)OCCO2)S(=O)(=O)c1ccc(C)cc1	none
COc1ccc(OC)c(-c2csc(NC(=O)CSc3ccc([N+](=O)[O-])cc3)n2)c1	Fam108B counter 21 | Fam108b inh conf inactive
N#C/C(N=Nc1ccccc1O)=N\Nc1ccccc1O	PAFAH2 FP inh 41, PAFAH1B3 inh 50, PME-1 primary 32, PAFAH1B2 inh 36, Fam108B counter 39 | Fam108b inh conf 40 | Fam108b ABPP HTS inactive
COc1ccc(NN=C(C=NO)C(=O)c2ccc(OC)cc2)cc1	none (no result: PAFAH2 FP inh, PAFAH1B3 inh, PME-1 primary, pPAFAH inh, PAFAH1B2 inh, Fam108B counter) | Fam108b ABPP HTS inactive
COc1ccc(CNC(=O)c2ccc3nccnc3c2)cc1	Fam108B counter 19 | Fam108b inh conf inactive
Cc1c(O)ccc(C(Cc2ccc3ccccc3n2)=NO)c1O	none (no result: PAFAH2 FP inh, PAFAH1B3 inh, PME-1 primary, pPAFAH inh, PAFAH1B2 inh, Fam108B counter) | Fam108b ABPP HTS inactive
COc1ccc(NS(=O)(=O)c2cccs2)c(OC)c1	none
COc1ccc(C=NNC(=O)c2ccc(O)cc2)cc1CN1CCCc2ccccc21	none (no result: PAFAH2 FP inh, PAFAH1B3 inh, PME-1 primary, pPAFAH inh, PAFAH1B2 inh, Fam108B counter) | Fam108b ABPP HTS 90
O=C(CNC(=O)c1sc2ccccc2c1Cl)NCc1cccc(C(F)(F)F)c1	none
Cc1cccc(C)c1NC(=O)CN(C)C(=O)c1cc([N+](=O)[O-])ccc1N1CCOCC1	none
COc1cc2c(c(OC)c1OC)-c1ccc(N(C)CC(OC)OC)c(=O)cc1[C@@H](NC(C)=O)CC2	Fam108B counter 19 | Fam108b inh conf inactive
Cn1c(=O)c(NCCc2ccccc2)c2c3c(cccc31)C(=O)c1ccccc1-2	PAFAH2 FP inh 168, PAFAH1B3 inh 165, PME-1 primary 191, pPAFAH inh 142, PAFAH1B2 inh 147, Fam108B counter 156 | Fam108b inh conf 178 | Fam108b ABPP HTS inactive
CCOc1ccccc1Nc1nc(-c2sc(NC(=O)c3ccc([N+](=O)[O-])cc3)nc2C)cs1	Fam108B counter 22 (no result: PAFAH2 FP inh, PAFAH1B3 inh, PAFAH1B2 inh) | Fam108b inh conf 24
CC(C)(C)N1C(=O)Cc2c1nc(N)c1c(N)nc(N3CCCCC3CO)c(C#N)c21 (stereo unspecified)	Fam108B counter 40 | Fam108b inh conf 90
O=C(O)CSc1cc(NS(=O)(=O)c2ccc(Cl)cc2)c2ccccc2c1O	PAFAH2 FP inh 36, PAFAH1B3 inh 52, PME-1 primary 28, PAFAH1B2 inh 51, Fam108B counter 28 | Fam108b inh conf 19
CCOC(=O)c1ccc(Nc2nc(C)cc(C)n2)cc1	none (no result: PME-1 primary, pPAFAH inh, Fam108B counter)
Cc1ccc(C(=O)NCC(=O)OCC(=O)NC(C)c2ccccc2)s1 (stereo unspecified)	none
COc1ccc(-c2nc(-c3cccs3)c(-c3cccs3)[nH]2)cc1O	PME-1 primary 47, Fam108B counter 30 | Fam108b inh conf inactive
Cc1cn(CC(=O)NCCc2c[nH]c3ccccc23)c(=O)[nH]c1=O	none (no result: PME-1 primary, pPAFAH inh, Fam108B counter)
Cc1c(O)ccc(/C(Cc2ccc3ccccc3n2)=N\O)c1O	PAFAH1B3 inh 53, PME-1 primary 50, PAFAH1B2 inh 29, Fam108B counter 25 | Fam108b inh conf 29
CCn1c2ccccc2c2cc(NC(C)=O)ccc21	none
Cc1cc(/C=C(/C#N)c2nc3ccccc3[nH]2)c(C)n1-c1cccc([N+](=O)[O-])c1	Fam108B counter 25 | Fam108b inh conf inactive
COc1ccc2[nH]cc(CCNC(=O)C3CCCCC3)c2c1	none
CCn1c(CSc2n[nH]c(N)n2)nc2cc(C(=O)O)ccc21	PAFAH2 FP inh 52, PAFAH1B3 inh 36, PME-1 primary 31, pPAFAH inh 25, PAFAH1B2 inh 38, Fam108B counter 30 | Fam108b inh conf 41 | Fam108b ABPP HTS inactive
CC(C)Oc1ccc(S(=O)(=O)N2CCOCC2)cc1NC(=O)c1cc([N+](=O)[O-])ccc1N1CCOCC1	none
O=C(O)c1ccc(NC(=O)c2cccc(C(=O)Nc3ccc(C(=O)O)cc3)n2)cc1	PAFAH1B3 inh 40, PAFAH1B2 inh 31, Fam108B counter 21 | Fam108b inh conf inactive
CN1c2ccccc2C(C)(C)C12C=Nc1c(ccc3ccccc13)O2 (stereo unspecified)	Fam108B counter 31 | Fam108b inh conf inactive
CN1CCN(C(=O)c2ccc(CS(=O)Cc3ccc(Cl)cc3)o2)CC1 (stereo unspecified)	none
O=C(Nc1ccccc1F)c1cc(S(=O)(=O)N2CCOCC2)ccc1N1CCOCC1	none (no result: PME-1 primary, pPAFAH inh, Fam108B counter)
Cc1cc(C)cc(Nc2nc(-c3ccc(S(=O)(=O)N4CCCC4)cc3)cs2)c1	Fam108B counter 24 | Fam108b inh conf inactive
Cc1nc2ccc(Br)cn2c1C(=O)N/N=C\c1ccccc1Cl	none
COc1ccc([N+](=O)[O-])cc1NC(=O)C1C2C=CC(C2)C1C(=O)O (stereo unspecified)	Fam108B counter 19 | Fam108b inh conf inactive
O=C(NC(CSCc1ccccc1)C(=O)N/N=C/c1ccc(O)cc1O)c1ccc([N+](=O)[O-])cc1 (stereo unspecified)	Fam108B counter 23 | Fam108b inh conf inactive
CCCC(=O)Nc1ccc2oc(=O)ccc2c1	none
